# Results: PubChem BioAssay
# Results filed as inconclusive are left out. For part of these data: Results with a measured potency or affinity are listed apart. Active and inactive are the calls of the source.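 Rule for the calls, unless noted: active = luciferase signal above three times the same-plate solvent-only control wells; inactive = the rest.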
# What was measured:
# [1] = blockers of polyQ-driven CASP3 activation – cell-based (AID 1583); conditions: polyglutamine-induced caspase-3 activation, cell assay; stronger effect = higher value;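 tested at 10 µM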
# [2] = yeast 75Q aggregation reduction – 75Q-TubU reporter (AID 1593); conditions: Yeast 75Q polyglutamine aggregation reporter
# [3] = restoration of touch response, mutant HTT neurons – whole organism, C. elegans mechanosensory neurons, N-terminal huntingtin (AID 1599); conditions: C. elegans polyQ-huntingtin mechanosensory neurons, stronger effect = higher value
# [4] = blockers of cytochrome c efflux from mitochondria – biochemical, purified mitochondria (AID 1603); conditions: stronger effect = lower value;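 note: mouse liver mitochondria challenged with calcium chloride; signal normalized to the plate average as 100%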
# [5] = polyglutamine aggregate formation blockers (AID 1604); conditions: polyglutamine-induced protein aggregation inhibition assay; stronger effect = higher value; tested at 2.5 µM
# [6] = glutamate transport activators, MN-1 cells, MN-1 cell line (AID 1612); conditions: MN-1 motor neuron cells, stronger effect = higher value;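 note: tested at 1 µM final; 0% = mean of DMSO vehicle wells on each plate; positive means more glutamate uptake than control and negative means less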
# [7] = GFP-Q80 aggregate reduction, neuronal-like cells, cell-based, NGF-treated PC12, GFPQ80 (AID 1614); conditions: PC12 NGF-treated GFP-polyQ80 inclusion reduction;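 note: lower means fewer inclusions and 0 means no inclusions at all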
# [8] = 75Q-TubH aggregate inhibition, S. cerevisiae, yeast (AID 1616); conditions: S. cerevisiae 75Q-TubH polyglutamine aggregation suppression; stronger effect = higher value
# [9] = target: Mitogen-activated protein kinase 7 (Homo sapiens) (UniProt Q13164); assay: Gal4-ERK5 driven luciferase induction – cell-based, HTS, primary screen (AID 1508626); conditions: HeLa Gal4-ERK5 transactivation, 18 h, at 5 µM, stronger effect = higher value;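 note: luciferase driven by Gal4-ERK5 fusion binding five Gal4 sites before minimal TATA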
# [10] = target: NAD(+) hydrolase SARM1 (Homo sapiens) (UniProt Q6SZW1); assay: blocking NAD cleavage by SARM1 SAM-TIR – cell lysate, NAD-Glo luminescence (AID 1508614;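 active = compound whose remaining NAD level is above about 45 nM, limit read from the data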;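 note: higher remaining NAD means stronger inhibition of SARM1 NADase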); conditions: SAM-TIR HEK293T lysate NADase, at 1 µM, stronger effect = higher value
# [11] = viability loss in pontine glioma line – cell-based, SU-DIPG-XIII, MIPE5.0, CellTiter-Glo, qHTS, dose response (AID 1347064; cut-off not given, nearly all actives have AC50 up to about 23 µM); conditions: CellTiter-Glo ATP luminescence
# [12] = viability loss in pontine glioma line – cell-based, SU-DIPG-XVII, MIPE5.0, CellTiter-Glo, qHTS, dose response (AID 1347060; cut-off not given, nearly all actives have AC50 up to about 26 µM); conditions: CellTiter-Glo ATP luminescence
# [13] = viability loss in pontine glioma line – cell-based, JHH-DIPG-1, MIPE4.0, CellTiter-Glo, qHTS, dose response (AID 1347062; cut-off not given, nearly all actives have AC50 up to about 27 µM); conditions: JHH-DIPG-1 viability, CellTiter-Glo ATP luminescence
# [14] = growth inhibition of DIPG cells – cell-based, MIPE4.0 library, CellTiter-Glo luminescence, qHTS (AID 1347066; cut-off not given, nearly all actives have AC50 up to about 30 µM;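 note: cells exposed to compound for 48 hours before readout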); conditions: SU-DIPG-VI viability, CellTiter-Glo ATP luminescence
# [15] = compounds altering viability of human ES cells (AID 493140; call rule not given here;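 note: cells exposed to compounds for four days before counting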); conditions: human embryonic stem cell survival screen; stronger effect = higher value
# [16] = MELAS cybrid and Rieske KO viability enhancers – cell-based, MELAS cybrids, Rieske KO mouse fibroblasts, CellTiter-Glo, primary screen (AID 1508586;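 active = mean z-score across replicates of 1.96 or higher in either the MELAS or the Rieske mutant cell line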;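 note: z relative to plate mean and SD of compound and empty wells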); conditions: low glucose
# NAD(+) hydrolase SARM1 (Homo sapiens), sequence (Q6SZW1 whole entry, looked up): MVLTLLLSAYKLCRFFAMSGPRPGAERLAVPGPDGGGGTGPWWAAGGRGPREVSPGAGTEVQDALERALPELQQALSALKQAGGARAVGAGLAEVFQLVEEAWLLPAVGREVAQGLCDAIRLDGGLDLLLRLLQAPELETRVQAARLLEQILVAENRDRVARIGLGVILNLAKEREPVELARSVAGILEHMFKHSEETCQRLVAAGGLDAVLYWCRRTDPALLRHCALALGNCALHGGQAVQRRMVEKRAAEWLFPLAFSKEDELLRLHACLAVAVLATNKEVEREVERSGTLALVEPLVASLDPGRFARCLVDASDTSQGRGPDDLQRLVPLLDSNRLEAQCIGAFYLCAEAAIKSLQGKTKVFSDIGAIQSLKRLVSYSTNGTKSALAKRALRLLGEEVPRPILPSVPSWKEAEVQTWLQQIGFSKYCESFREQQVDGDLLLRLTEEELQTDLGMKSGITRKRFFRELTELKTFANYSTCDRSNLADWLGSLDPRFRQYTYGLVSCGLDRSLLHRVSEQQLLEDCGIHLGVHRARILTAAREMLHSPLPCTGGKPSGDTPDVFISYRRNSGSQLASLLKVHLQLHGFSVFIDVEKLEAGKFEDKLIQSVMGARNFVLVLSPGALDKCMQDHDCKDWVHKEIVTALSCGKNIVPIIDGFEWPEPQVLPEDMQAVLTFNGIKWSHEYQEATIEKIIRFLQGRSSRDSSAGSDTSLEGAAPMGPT
# Mitogen-activated protein kinase 7 (Homo sapiens), sequence (Q13164 whole entry, looked up, the tested form may be a part): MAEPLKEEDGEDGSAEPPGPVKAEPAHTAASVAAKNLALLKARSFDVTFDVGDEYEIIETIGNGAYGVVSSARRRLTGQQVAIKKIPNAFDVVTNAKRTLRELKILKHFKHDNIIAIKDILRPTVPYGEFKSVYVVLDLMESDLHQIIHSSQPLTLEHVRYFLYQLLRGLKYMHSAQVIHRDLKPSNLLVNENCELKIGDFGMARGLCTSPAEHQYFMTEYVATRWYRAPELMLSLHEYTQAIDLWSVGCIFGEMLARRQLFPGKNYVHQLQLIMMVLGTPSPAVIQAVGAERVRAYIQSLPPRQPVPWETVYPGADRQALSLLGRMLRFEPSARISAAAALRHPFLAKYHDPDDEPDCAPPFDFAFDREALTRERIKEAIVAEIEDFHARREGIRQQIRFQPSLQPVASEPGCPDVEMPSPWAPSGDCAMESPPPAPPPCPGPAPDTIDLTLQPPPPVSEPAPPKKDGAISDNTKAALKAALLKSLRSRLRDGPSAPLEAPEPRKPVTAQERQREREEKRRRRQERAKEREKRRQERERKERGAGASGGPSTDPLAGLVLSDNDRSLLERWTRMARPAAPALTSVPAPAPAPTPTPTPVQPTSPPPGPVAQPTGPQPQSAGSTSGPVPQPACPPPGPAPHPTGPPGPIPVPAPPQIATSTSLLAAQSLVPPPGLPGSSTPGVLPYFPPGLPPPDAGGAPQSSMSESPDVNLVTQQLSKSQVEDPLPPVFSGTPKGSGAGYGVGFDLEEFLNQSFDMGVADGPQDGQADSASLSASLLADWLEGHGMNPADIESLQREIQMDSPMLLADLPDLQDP
structure (smiles),measurement,setting,value
C[N+](C)(C)CC(=O)[O-],inhibition,[1],4.44%
same,score,[2],1.09
same,rescue above control,[3],5.21
same,cytochrome c release ratio,[4],1.34
same,inhibition of aggregation,[5],61.8%
same,glutamate uptake change,[6],21.6%
same,inclusion score,[7],2
same,aggregation suppression score,[8],0.998
C=C(C)C1Cc2c(ccc3c(=O)c4c(oc23)COc2cc(OC)c(OC)cc2-4)O1 (stereo not drawn),luciferase signal,[9],56 AU (inactive)
CC[C@@]1(O)C[C@H](O[C@H]2C[C@H](N(C)C)[C@H](O)[C@H](C)O2)c2c(cc3c(c2O)C(=O)c2c(O)ccc(O)c2C3=O)[C@H]1C(=O)OC,luciferase signal,[9],32 AU (inactive)
C[C@]12CCC(=O)C=C1C=CC1C2CC[C@@]2(C)C1CC[C@@]2(O)CCC(=O)O (stereo partly drawn),remaining NAD,[10],10 nM (inactive)
same,luciferase signal,[9],60 AU (inactive)
N#CC(O[C@@H]1O[C@H](CO[C@@H]2O[C@H](CO)[C@@H](O)[C@H](O)[C@H]2O)[C@@H](O)[C@H](O)[C@H]1O)c1ccccc1 (stereo partly drawn),inhibition,[1],3.65%
same,score,[2],1.42
same,rescue above control,[3],-2.1
same,cytochrome c release ratio,[4],1.2
same,inhibition of aggregation,[5],36.6%
same,glutamate uptake change,[6],14%
same,inclusion score,[7],2
same,aggregation suppression score,[8],1.51
same,outcome,[11],inactive
NC1C[C@H]1c1ccccc1 (stereo partly drawn),inhibition,[1],-1.78%
same,score,[2],0.95
same,rescue above control,[3],2.94
same,cytochrome c release ratio,[4],0.57
same,inhibition of aggregation,[5],-4.08%
same,glutamate uptake change,[6],0.89%
same,inclusion score,[7],2
same,aggregation suppression score,[8],1.29
Nc1ncn[nH]1,luciferase signal,[9],24 AU (inactive)
CC(=O)O[C@H]1C[C@@H](OC(C)=O)C(C)(C)C2C[C@@H](OC(C)=O)[C@]3(C)C(CC[C@@]4(C)[C@H](c5ccoc5)C(=O)[C@H]5O[C@]543)[C@]21C (stereo partly drawn),luciferase signal,[9],132 AU (active)
C[C@H]1C[C@@H](O)[C@]2(O)[C@@]13CC(=O)OC[C@@]2(C)[C@](C)(O)C(=O)C3,luciferase signal,[9],188 AU (inactive)
C[C@@H]1O[C@@H](O[C@H]2C[C@@H](O)[C@]3(CO)C4C(CC[C@]3(O)C2)[C@@]2(O)CC[C@H](C3=CC(=O)OC3)[C@@]2(C)C[C@H]4O)[C@H](O)[C@H](O)[C@H]1O (stereo partly drawn),inhibition,[1],78.5%
same,score,[2],1.02
same,rescue above control,[3],3.58
same,cytochrome c release ratio,[4],1.01
same,inhibition of aggregation,[5],75%
same,glutamate uptake change,[6],-21.6%
same,inclusion score,[7],2
same,aggregation suppression score,[8],1.24
C=C[C@H]1CN2CC[C@H]1C[C@@H]2[C@H](O)c1ccnc2ccccc12,inhibition,[1],15.4%
same,score,[2],1.55
same,rescue above control,[3],3.43
same,cytochrome c release ratio,[4],0.96
same,inhibition of aggregation,[5],-10.6%
same,glutamate uptake change,[6],4.38%
same,inclusion score,[7],2
same,aggregation suppression score,[8],1.26
C=CCc1ccc(OC)cc1,luciferase signal,[9],52 AU (inactive)
CCC(=O)O[C@H]1CCC2C3CCC4=CC(=O)CC[C@]4(C)C3CC[C@@]21C (stereo partly drawn),inhibition,[1],28.2%
same,score,[2],0.18
same,rescue above control,[3],-2.54
same,cytochrome c release ratio,[4],0.85
same,inhibition of aggregation,[5],35.3%
same,glutamate uptake change,[6],14.3%
same,aggregation suppression score,[8],0.523
O=C1C=CC(=O)c2ccccc21,luciferase signal,[9],388 AU (active)
O=C1CC[C@@]2(O)[C@H]3Cc4ccc(O)c5c4C2(CCN3CC2CC2)[C@H]1O5,inhibition,[1],-9.29%
same,score,[2],1.49
same,rescue above control,[3],-6.2
same,cytochrome c release ratio,[4],1.27
same,inhibition of aggregation,[5],61.5%
same,glutamate uptake change,[6],10.7%
same,inclusion score,[7],2
same,aggregation suppression score,[8],1.53
CCN1C[C@@]2(COC)C3[C@@H](OC)[C@H]4[C@@H]1[C@]3(C(OC)C[C@H]2O)C1C[C@@]2(O)[C@H](OC(=O)c3ccccc3)C1[C@]4(OC(C)=O)[C@@H](O)[C@@H]2OC (stereo partly drawn),inhibition,[1],-1.76%
same,score,[2],0.9
same,rescue above control,[3],-1.73
same,cytochrome c release ratio,[4],0.91
same,inhibition of aggregation,[5],65.4%
same,glutamate uptake change,[6],9.78%
same,inclusion score,[7],2
same,aggregation suppression score,[8],1.1
Oc1ccc2c3c1OC1[C@@H](O)CC[C@@]4(O)[C@@H](C2)N(CC2CCC2)CC[C@]314 (stereo partly drawn),inhibition,[1],-4.48%
same,score,[2],1.45
same,rescue above control,[3],-8.65
same,cytochrome c release ratio,[4],0.87
same,inhibition of aggregation,[5],52.2%
same,glutamate uptake change,[6],-2.6%
same,inclusion score,[7],2
same,aggregation suppression score,[8],1.67
C=C[C@H]1CN2CC[C@H]1C[C@@H]2[C@@H](OC(=O)OCC)c1ccnc2ccc(OC)cc12,inhibition,[1],11.7%
same,score,[2],1.24
same,rescue above control,[3],17
same,cytochrome c release ratio,[4],1.43
same,inhibition of aggregation,[5],70.5%
same,glutamate uptake change,[6],9.82%
same,aggregation suppression score,[8],1.15
C#CC1(O)CCC2C3CCC4=CC(=O)CCC4(C)C3CCC21C (stereo not drawn),inhibition,[1],4.95%
same,score,[2],0.22
same,rescue above control,[3],3.19
same,cytochrome c release ratio,[4],0.95
same,inhibition of aggregation,[5],63.6%
same,glutamate uptake change,[6],12.9%
same,inclusion score,[7],2
same,aggregation suppression score,[8],1.19
same,outcome,[12],inactive
same,outcome,[13],inactive
same,outcome,[11],inactive
same,outcome,[14],inactive
COc1cc2c(cc1O)CC1c3c(cc(O)c(OC)c3-2)CCN1C (stereo not drawn),survival,[15],4.08 (inactive)
NC1=NC(=O)N2CC12 (stereo not drawn),remaining NAD,[10],10 nM (inactive)
c1cncc(C2CCCCN2)c1 (stereo not drawn),survival,[15],6.5 (inactive)
same,luciferase signal,[9],20 AU (inactive)
C=CCN=C=S,remaining NAD,[10],10 nM (inactive)
CN(C)Cc1c[nH]c2ccccc12,survival,[15],7.33 (inactive)
same,z-score,"[16]; MELAS cybrid survival, CellTiter-Glo 48 h, stronger effect = higher value",-0.265 (inactive)
same,z-score,"[16]; Rieske KO mouse fibroblast survival, CellTiter-Glo 72 h",0.0463
